In the supplement of paper PMC3334620:
Whole data set: some 33,000 sequences, median “E-score (-0.5 to 0.5)” near -0.0059, cut for the highest 2% near 0.26. For the sample, the highest values were picked, then their nearest neighbours and some sequences at random.

Target: T1, Cin5 (UniProt P40917)
T1 sequence: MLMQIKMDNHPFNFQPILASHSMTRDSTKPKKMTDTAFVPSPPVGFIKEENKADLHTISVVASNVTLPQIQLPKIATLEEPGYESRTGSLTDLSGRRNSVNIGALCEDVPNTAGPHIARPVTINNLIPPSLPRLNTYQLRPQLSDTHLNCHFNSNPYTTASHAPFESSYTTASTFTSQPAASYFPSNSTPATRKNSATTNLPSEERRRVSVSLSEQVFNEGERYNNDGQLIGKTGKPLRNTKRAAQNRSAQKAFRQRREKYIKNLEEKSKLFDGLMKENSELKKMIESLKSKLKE
Assay: PBM E-score (8-mer binding enrichment) (E-score (-0.5 to 0.5)); higher = stronger / more preferred TF binding
Conditions: protein concentration: 100 nM; construct: GST-full length
Procedure, shortened: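 Full-length yeast transcription factors or their DNA-binding domains, GST-tagged and expressed with PURExpress, were applied at about 100-200 nM to universal all-10-mer Agilent arrays. These arrays had been made double-stranded by primer extension on fresh or once-stripped slides. Detection used fluorescent anti-GST, normalisation used masliner, and E-scores for ungapped eight-base words pooled with reverse complements came from the Universal PBM Analysis Suite.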

Sequence | PBM E-score
CGTAGACG | -0.217
CGGCTTAA | 0.19
GTGTAAGA | 0.0309
ACCGGGAC | -0.0537
ATATGATC | 0.258
ACTGATAC | -0.00272
ATTCATTG | 0.116
AATATATT | 0.363
GAATGTGA | 0.00014
CCTCCGAG | -0.16
ATTATTAC | 0.305
AAATACTA | 0.112
AGGCAGTG | 0.141
AAATATGA | 0.245
GATATCGA | 0.0864
CAGAGTAA | -0.0253
GGATGGCA | 0.27
CTAAGAAA | -0.0357
AGAAGGAC | -0.211
CCTAGAGA | -0.119
TAACCAAA | 0.175
GAATATAA | 0.112
GATGACAA | 0.27
TTCTCAAA | 0.15
TTAAGCAA | 0.0545

Sequence | PBM E-score
GCTATTAA | 0.0303
GCCCAGTA | -0.0745
ATGATATA | 0.166
ATCTAATG | -0.00795
CCGCGGAA | 0.272
AAGCTTAG | 0.306
ATACTCAA | 0.204
ACCCGATA | -0.0171
TCAGGCAA | -0.0467
CAACGGTA | -0.181
ATATACTC | 0.209
AATAATCG | 0.247
AATCATAC | 0.206
ATATAGTA | 0.235
CGTAGGTA | -0.0204
GGCAACCA | -0.0499
ACTAATAA | 0.221
ATTATCAG | 0.119
GCTATTAC | 0.0669
AAAAGCTT | -0.127
ACTGGGAT | 0.0399
ATGATAGA | -0.0131
CGCTTACG | 0.379
AAACCGCA | -0.142
TTAATTAA | 0.183

Sequence | PBM E-score
GGAAGTCA | 0.0165
ATACAACC | 0.0923
GAGCGGCC | -0.239
CGGCTTAG | -0.0489
ATTAATTA | 0.259
AATAATCA | 0.257
AATATTAA | 0.304
GCGTAACC | 0.0286
GTTAATCA | 0.239
GGTAAGGA | -0.153
ATATCCCC | 0.0837
CAGGAGCG | -0.0881
AATGCAAG | 0.00342
ATAAGCGG | 0.206
GCATAAAC | 0.115
AATTAATA | 0.341
CAGACTGG | -0.108
CGTGTTGC | -0.119
AAGACCAC | -0.205
AAAGATAT | 0.3
TAAGCGTA | 0.126
AATACAAC | 0.236
CGAAGACA | -0.0454
GACGCATC | 0.00795
CCTTATCA | 0.0994

Sequence | PBM E-score
AGGGGGGC | -0.479
ATCCGGAC | -0.149
ATAGTTGG | -0.0107
ATATCGAC | 0.249
ATATTACC | 0.317
CTGCTTTC | 0.058
CGGTAAGC | 0.114
CTGCTTCA | -0.153
ATCCTCTG | 0.0169
GGTAAGAA | 0.011
CAATAACA | 0.193
CTGACCGC | -0.068
CCCCGACG | -0.00202
GAATCTGA | -0.0334
ACTATGTG | 0.0904
ATATTGAT | 0.249
GATATTAC | 0.315
AATAATGG | 0.226
GGCCAGAC | -0.24
ACACGTAA | 0.3
CGGAGTGA | 0.0979
CAAGAAGC | 0.0478
ACCTTAGA | 0.0107
CAGGAGGA | -0.315
ATTATAAG | 0.188

Sequence | PBM E-score
AATCGCTG | -0.0284
AATAGTAA | 0.27
GACCCATA | 0.222
AGAGACTC | -0.0094
TCTAGAGA | -0.228
CGGAGACC | -0.167
ACGTCATG | 0.228
ATTTAGTA | 0.303
AGCAATTC | 0.0771
GATAATTA | 0.218
CTAGCCTC | -0.159
CCCAAGGC | -0.0737
CAAGCGCA | 0.323
GAAGCTTA | 0.171
CATATTTC | 0.0909
CATATTAC | 0.287
ATGATAAC | 0.262
CTTGTTAC | -0.0236
AGTCGAGG | -0.168
ATCGGAAT | 0.151
TAGATCAA | 0.0289
AGGATATA | 0.152
GAGCGGTA | -0.0453
GAAAAATA | 0.158
GATTATTA | 0.316

Sequence | PBM E-score
CAGTTGCA | -0.123
ACAGACAC | -0.0499
CTGCGAGA | -0.332
CCGCCGAC | -0.119
AGGATCCA | -0.0524
AATACGTA | 0.313
GCCAGCCA | -0.193
ACACATAC | 0.0411
AATTAGTG | 0.188
GAGCAGAA | -0.0414
AGATATGA | 0.272
AGACAATA | 0.279
CATTATGA | 0.13
CTTACATA | 0.358
ATGTGATA | 0.266
CCCCTCGA | 0.0859
GCGCAGAC | -0.178
ACTATTCC | 0.0567
GATATTAA | 0.282
ATTACCAA | 0.27
ACGAAGAT | 0.116
ACACATAG | -0.0306
AGCAGCGC | -0.0185
CTATAAGA | 0.0762
ACTATATA | 0.309

Sequence | PBM E-score
ATATTATA | 0.265
ACTCCTGG | -0.216
ACATAGAG | -0.0918
AGTATATA | 0.346
ATTATACC | 0.187
ATAGCCAC | -0.0146
GCCCAATA | 0.0485
CTCTTGGC | -0.112
CAATATAA | 0.295
ATTATATG | 0.249
CAATTACA | 0.242
AGGAGCCG | -0.317
GACCTTCC | -0.147
GACAGACA | 0.16
AATTATCA | 0.251
CTCAACAA | 0.197
CGTAACCA | 0.192
AATACTGT | 0.258
CCTACAGG | -0.33
CGGAACGC | 0.0289
GAATGGAA | 0.181
TAACGGAA | 0.322
